According to the supplement of paper PMC3334620:
Over roughly 33,000 sequences, “E-score (-0.5 to 0.5)” has its median near -0.056; the highest 2% begin near 0.38. Shown is part of a subset that was picked to be rich in the highest values.

Target: Stb4 (UniProt P50104)
Assay: PBM E-score (8-mer binding enrichment) (E-score (-0.5 to 0.5)); higher = stronger / more preferred TF binding
Settings: protein concentration: 200 nM; construct: GST-DNA-binding domain
Procedure: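 Universal 'all 10-mer' protein binding microarrays (Agilent AMADID 015681) probed with GST-tagged S. cerevisiae TFs (full-length or DBD) made by in vitro transcription/translation (PURExpress), about 100-200 nM. Bound TF was detected with fluorescent anti-GST. Each ungapped 8-mer (which stands for itself and its reverse complement) is scored by the PBM enrichment score (E-score), a modified Wilcoxon-Mann-Whitney statistic from -0.5 to +0.5, computed with the Universal PBM Analysis Suite. Scale: above 0.35 generally sequence-specific binding.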

Chain of UniProt P50104 (P50104 whole entry): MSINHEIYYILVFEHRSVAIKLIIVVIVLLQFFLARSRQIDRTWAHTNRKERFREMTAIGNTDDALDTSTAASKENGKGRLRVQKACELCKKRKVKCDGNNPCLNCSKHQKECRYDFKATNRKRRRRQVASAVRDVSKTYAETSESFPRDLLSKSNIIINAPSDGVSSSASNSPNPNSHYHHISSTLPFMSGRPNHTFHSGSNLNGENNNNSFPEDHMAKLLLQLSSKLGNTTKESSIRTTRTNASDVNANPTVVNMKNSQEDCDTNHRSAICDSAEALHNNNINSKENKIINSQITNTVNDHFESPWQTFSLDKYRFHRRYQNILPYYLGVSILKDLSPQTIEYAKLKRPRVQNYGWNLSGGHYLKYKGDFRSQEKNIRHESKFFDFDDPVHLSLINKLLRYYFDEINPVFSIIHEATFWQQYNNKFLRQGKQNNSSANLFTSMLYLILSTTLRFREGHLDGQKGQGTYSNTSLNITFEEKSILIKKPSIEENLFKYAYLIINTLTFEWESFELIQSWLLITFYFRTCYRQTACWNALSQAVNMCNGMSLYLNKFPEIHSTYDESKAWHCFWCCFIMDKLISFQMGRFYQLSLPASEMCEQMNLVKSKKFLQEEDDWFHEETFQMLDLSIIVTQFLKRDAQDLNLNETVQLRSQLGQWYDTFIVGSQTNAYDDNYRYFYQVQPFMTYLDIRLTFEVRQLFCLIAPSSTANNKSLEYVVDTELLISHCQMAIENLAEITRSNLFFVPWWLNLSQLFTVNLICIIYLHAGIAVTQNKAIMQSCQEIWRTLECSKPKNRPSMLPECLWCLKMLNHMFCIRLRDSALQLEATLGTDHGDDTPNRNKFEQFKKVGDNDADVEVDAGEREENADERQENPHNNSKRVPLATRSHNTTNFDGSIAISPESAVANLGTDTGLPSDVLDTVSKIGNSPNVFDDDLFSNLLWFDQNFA

Sequence | PBM E-score
CGCCGAAC | 0.366
CGGATAAG | 0.41
CCTCGAAC | -0.249
AACTCATA | 0.148
GCGCGGAA | 0.338
ACGAGCCC | -0.198
ATATCGGC | 0.316
CCAAGTCC | -0.104
ATTAACAC | 0.00046
ATTCTGCG | -0.0218
CCAGACGG | -0.0564
CAGACCTG | -0.17
CACCGAGC | 0.295
GCCCCGAA | 0.31
CCGAGAAG | 0.386
GGCCCGGA | 0.402
AATCCGGG | 0.306
CGACCCGC | 0.173
ATTTTCCG | 0.424
AATATAAC | 0.109
CTGCTAAC | -0.0715
AACTGTCC | 0.0472
AGCTGTGC | -0.148
CCGCTCTA | 0.0787
CCTGGCAC | -0.00805

Sequence | PBM E-score
CCTTCGAA | -0.117
AGTCCGAG | 0.371
ATTCATCC | 0.202
ATTATCCG | 0.475
GCGAAATA | 0.0947
GCGAGCAC | -0.135
ACTCGGAC | 0.327
CCGTTCCG | 0.431
CCGTCGGA | 0.397
GTGAGTTA | -0.211
AACGGAAT | 0.315
GGACCCCA | -0.0727
AAGCAAAC | -0.0582
AGCAGCTG | -0.307
GCGAAAAC | -0.154
AACCGAGG | 0.355
CACGAGGA | -0.11
ACCCCGAA | 0.369
TGGATCAA | -0.243
TCCAGTAA | -0.176
CCGGAAGA | 0.389
CGCCGGAC | 0.146
AACCGGAT | 0.383
GTACCCAA | -0.0334
ATCGGGTC | 0.325

Sequence | PBM E-score
TGCCAAAA | -0.0796
AGGTTCCC | -0.0987
CCGAAAAG | 0.384
TCACGAAA | -0.0978
CCCGGAAG | 0.417
AGGATAAC | -0.159
CCAACTTC | -0.0561
GAACCGGC | 0.262
AATACCCT | 0.0669
AGGATCCT | -0.218
GGTGCCCA | -0.147
TCGAAAAA | -0.00854
AAGATCCA | -0.0259
CTCCGGGC | 0.131
ACCGGACT | 0.252
GCCCGAGA | 0.352
GCGAGCGA | -0.0989
CCGGTCCA | 0.0504
ATTAGTAA | 0.076
ACGAAATA | -0.111
ATCGGGAG | 0.367
ACCGACCA | 0.141
GACGTTGC | -0.00479
ACTCTCGA | -0.214
GGGTCGGA | 0.392

Sequence | PBM E-score
AGTTTCGG | 0.412
ATGGCGTC | -0.158
CAGGCTCG | 0.08
ACACGAAG | 0.00748
GGCCTAAA | -0.102
CAAATCCC | 0.141
AGAACTTG | -0.161
TCTCGGCA | 0.446
CGCCGAGA | 0.361
AAAGACAT | -0.14
AACCGAGA | 0.407
GCCCGGAC | 0.229
CTCGGCAC | 0.451
GTACATCA | -0.00531
CATCGGGA | 0.331
AAAGCGTC | -0.194
CGTCCGGC | 0.253
CTTCGGCA | 0.443
ATTTCCAA | 0.0026
AAGCCGAA | 0.407
ATACCCTG | -0.0928
ATCGGCGC | 0.205
AGGAGTCG | -0.142
AAATCCCG | 0.339
TAGGATAA | -0.0915

Sequence | PBM E-score
CAGTTCGA | -0.262
ATTCCCGA | 0.451
CAGTGTGG | -0.271
AGCTCGAC | -0.0952
AGCGCTCA | -0.191
ATCGGGCA | 0.125
CCGATAAG | 0.269
CGGATGGC | 0.347
ATGAGATC | -0.124
GACAAAAC | -0.0388
CCCCGCTC | -0.0289
CTAACGTA | -0.201
CAATCTGA | -0.0386
CCGGATCG | 0.413
AAAGCCGA | 0.322
CGCCGAAG | 0.372
TACTCAAA | -0.108
ACCCCTAT | -0.143
AAGTTCCG | 0.434
CTCCGAAC | 0.427
CCGGAAGG | 0.392
CCGAAAGG | 0.363
ACTCGGCG | 0.326
GCGCTGAC | -0.0933
ATATCCGA | 0.482

Sequence | PBM E-score
CCGGCACG | 0.293
CACAACGA | 0.0887
CTCGGTAC | 0.383
TGCCGGAA | 0.419
CGCGGATA | 0.4
CCACCCGC | 0.194
AGCGATAT | -0.172
ATCCGGTA | 0.322
CGCTCGCA | 0.104
TATAGCCA | -0.113
ACCCGAGG | 0.427
TCGGGAGA | 0.391
ACGAAAAC | 0.154
GCGGCAAA | 0.182
ATCTGACC | 0.104
ACCGAACC | 0.336
TCCGTTAA | 0.259
ACGATCAT | -0.174
GTGGTCCA | -0.0876
CACGCTTC | 0.0187
CAGATAGC | -0.0171
CGTCTGAG | -0.171
ATCGGAAT | 0.434
AAGGGGTC | -0.176
ACGGGCCT | 0.0389

Sequence | PBM E-score
ACGATACG | -0.314
ACCCCATC | -0.109
CGTATGGA | -0.0248
CCTGTATC | 0.011
AGCGGATA | 0.386
AGATGAAC | -0.0339
AGCGCTCG | -0.0312
CCAAACTC | -0.0175
GGGGATAA | 0.00287
GCGACGGA | 0.245
ACGATTCC | 0.06
CACGAACA | -0.0987
GCTCGGCC | 0.289
GCTTCGCA | -0.173
AGGAACCG | 0.263
ATGCCTTC | -0.0568
ACGAGGTC | -0.278
CGTCTTTA | -0.0915
AATCAGGC | -0.174
AATCCGAT | 0.368
GAAGGCGA | -0.051
ACCTCGGA | 0.463
CGGAAGGC | 0.373
CGGAATCA | 0.388
ATTACCCC | 0.133

Sequence | PBM E-score
ATTAACCA | -0.136
AGCACAAC | 0.0479
AACATCCT | -0.0622
AATCCGCG | 0.127
AGGATGTA | -0.177
AACGGCTA | 0.16
ATGGCTAA | -0.0251
TGGCTAAA | 0.0298
CACCTGAG | -0.337
ACGAGAAC | -0.149
CCCGAAAA | 0.428
ATTATCCA | -0.0958
CACTCGGA | 0.422
CCTTCTAA | -0.338
CCACCACG | -0.109
CAGAGGGC | -0.151
ATGCTCGG | 0.404
AGAGCAAC | -0.287
ACCCGGAG | 0.373
AATACAGT | -0.194
AATCTCGT | -0.0273
CCTCGAAA | -0.27
GGTTCCCA | -0.0962
AAACCATA | -0.0199
CACGAAAG | -0.148

Sequence | PBM E-score
ATGTTCCG | 0.448
CCCCATCA | -0.137
CACGGCAA | 0.199
AATGTCTG | 0.0612
CGCGGAAC | 0.395
ACGGCCCG | 0.284
ACAGGCAT | -0.242
AATTGAAG | -0.06
CTCGGGTA | 0.478
TCTAAAAA | 0.0389
TCAGATCA | -0.235
ACTCGGGC | 0.263
CTAGTCCA | -0.153
CCGTCGTA | -0.0259
CGGGTAAC | 0.393
CACTAAAC | -0.0976
AACACCGG | 0.248
GATTCGCA | -0.0177
CCTTGGAG | -0.196
CAGGTGGA | -0.236
CCACAGAA | -0.0915
GAGTCGCA | -0.21
ATCGGAGC | 0.282
CTTCGGAC | 0.386
CAGGCCAA | -0.0749

Sequence | PBM E-score
GCCGAAAA | 0.438
AGTCGGAA | 0.451
GACGAGAA | -0.169
GTTCTGAA | -0.216
TCACCCGA | 0.407
ATTCTCGG | 0.425
CACCCGAG | 0.448
ATTCCGTG | 0.363
CGGACCGC | 0.29
ACAGACCT | 0.00106
CCGGGGTA | 0.155
AGGAAGGA | -0.282
AATCTCGG | 0.434
GCGGGGGA | 0.0109
ATATCCAA | 0.0444
CGAGCCAA | 0.00699
ACGCCAGG | -0.0466
AGCCGACG | 0.353
CCTTCGCA | -0.236
AATATTCC | 0.347
CAATCCGA | 0.403
CTCGAGAG | -0.201
CCAGCCCC | -0.0533
GAGTGATC | -0.021
CCGAAGAG | 0.417

Sequence | PBM E-score
GGGATGTA | 0.109
ACCGAGAG | 0.342
CGGATAGA | 0.454
GCCCGAAA | 0.276
CGACTCAC | 0.0516
CCCGGAGA | 0.318
CTATCGTA | -0.199
AAATCCGT | 0.186
AGCCGATG | 0.321
CGAGAGTC | 0.0872
CTCGGACC | 0.412
CCGGAATA | 0.347
GTCGGAAC | 0.454
ATATTCGA | 0.0718
AGTTTAAT | -0.111
AACGGATA | 0.439
ATCATCCA | -0.121
CACCGGAA | 0.412
ATCTATAC | 0.0424
CGGAACAG | 0.427
ACGAGGCG | -0.0457
AGAGAACT | -0.114
AAATCTAT | -0.00166
AGGGCTGC | -0.134
CGAGCTAC | 0.0965

Sequence | PBM E-score
CCGGATAC | 0.409
GATTGCTA | -0.122
TCCCGAAA | 0.432
TACACTGA | -0.0306
ATATTCGC | -0.034
CTTCCCGA | 0.438
TCCTAGGA | -0.093
GGTTCGCA | 0.0434
CCGTCGGC | 0.329
CGGTAACA | 0.238
GCGGATCC | 0.301
CATTTTGA | -0.162
GATTCGTA | 0.0772
CGTTTATA | -0.0024
TAGCCGAA | 0.446
AACCGGAA | 0.377
GATCGGGA | 0.359
AAGTCGGG | 0.306
GGGATCTA | 0.0821
TCCCGGGA | 0.409
AATCCGAG | 0.407
CTCGGGAC | 0.45
CGGTGGTA | 0.0785
AACCGTCT | 0.00908
GTCCGAGA | 0.378

Sequence | PBM E-score
GAGTACTC | -0.00922
AACCGACA | 0.286
CTTCCTCA | -0.208
CCGAAATA | 0.401
AGATCCGA | 0.477
CAGCTAGC | -0.0222
TCTCGTAA | 0.00218
CTCGGGTC | 0.434
ACGGCTAG | 0.12
ATCTACCA | -0.135
CCAGACTA | -0.229
GATCCCAA | -0.0342
CTTCCGGA | 0.396
TTCCAGAA | -0.0529
ATGATCCA | -0.032
ATCGGCGG | 0.327
CTACGCCA | -0.271
ATTGGCTG | -0.167
ATCGGTAA | 0.336
AATGCAGC | -0.19
GTCTGCTA | -0.0233
AACTTGGG | 0.0814
TCATCCAA | -0.191
CACCGAAC | 0.224
AGTCAGCC | -0.161

Sequence | PBM E-score
AGCGACCC | 0.0831
ACGCTGAG | -0.29
TCAGATAA | -0.0704
TTTCGAAA | -0.307
AGGAAGCA | -0.109
CGCGAAAG | -0.185
ACTCGGCT | 0.414
CGGATCAC | 0.397
AACGGCAT | 0.232
ATCCGACC | 0.425
CTTGACGA | -0.0253
TCTCCAAA | -0.144
GCCAATAA | 0.0672
GCAGCCAA | -0.103
CGAGCCGC | 0.328
ACTGCCCG | 0.123
CGACTAGA | -0.0326
GGTTGGTA | 1e-05
CAAATGCG | -0.127
